Assay outcomes deposited in PubChem by Sanford-Burnham Center for Chemical Genomics.
SENP8 block-1: SENP8 protease inhibition. purified SENP8, Z-RLRGG-aminoluciferin cleavage, luminescence. 330,000 compounds, 1.2% hits. AID 2540. inhibition, % at 10 µM. Q96LD8; in the data active = inhibition above about 50%
PPC-1+TRAIL kill: compounds killing PPC-1 cancer cells with TRAIL present (potentiator screen, no TRAIL-free arm). AID 1443. PPC-1 cells + TRAIL, ATPLite viability luminescence. 220,000 compounds, 0.41% hits. cell killing (% activity), % at 4 µM or 5 µM;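 active = cell killing above 50% in the first pass at 4 µM, then a duplicate retest at 5 µM averaging 50% or more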;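 also: plate controls were cells with TRAIL plus DMSO for no effect and medium-only wells lacking cells for full effect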
SENP6 inh: inhibitors of human SENP6 protease; Q9GZR1; 330,000 compounds, 1.8% hits; Recombinant SENP6 catalytic domain, aminoluciferin luminescence; inhibition, % at 10 µM;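 active = inhibition above about 50% at the single tested dose, limit read from the data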;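 also: plate controls were DMSO wells with enzyme for no effect and DMSO wells lacking enzyme for full effect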
TRAIL sens C8: sensitizes caspase-8 expressing cells to TRAIL. NB7+C8 cells + TRAIL, ATPlite viability luminescence. inhibition (viability loss, TRAIL sensitization), % at 10 µM. 360,000 compounds, 1% hits;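 active = compounds causing at least 50% loss of cell viability in the single-dose screen, relative to plate controls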
SENP8 block-2: blocks human SENP8 cleavage of Nedd8 substrate. 360,000 compounds, 0.64% hits. recombinant SENP8, Nedd8 substrate fluorescence. AID 602440. Q96LD8. inhibition, % at 20 µM; in the data active = inhibition mostly above about 40%, no sharp cut-off; inactive = mostly below about 27%
SENP7 block: blocks the human protease SENP7. Q9BQF6. recombinant SENP7, Z-RLRGG-aminoluciferin luminescence, 40 min. inhibition, % at 5 µM. 330,000 compounds, 1.5% hits;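 active = inhibition above about 50% at the single test dose, limit read from the data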;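 also: plate controls were DMSO with enzyme for no effect and no enzyme buffer wells for full effect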
Target sequence (Q9BQF6 706-1050 limits assumed): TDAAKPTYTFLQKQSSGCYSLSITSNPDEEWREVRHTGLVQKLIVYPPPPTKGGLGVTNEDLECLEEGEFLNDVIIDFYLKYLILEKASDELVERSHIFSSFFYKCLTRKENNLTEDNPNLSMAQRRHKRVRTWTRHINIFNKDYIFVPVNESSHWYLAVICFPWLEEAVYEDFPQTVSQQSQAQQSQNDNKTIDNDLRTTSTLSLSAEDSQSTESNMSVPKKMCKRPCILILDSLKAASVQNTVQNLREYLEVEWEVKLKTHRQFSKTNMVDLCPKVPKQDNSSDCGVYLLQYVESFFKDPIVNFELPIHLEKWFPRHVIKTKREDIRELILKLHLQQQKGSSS
SENP8 inh conf: SENP8 (human) inhibition, single concentration confirmation; AID 624319; shares compounds with SENP8 block-2; inhibition, % at 25 µM; purified SENP8, Nedd8-AMC/pro-Nedd8 cleavage fluorescence, 30 min; 1,400 compounds, 15% hits; in the data active = inhibition mostly above about 39%, no sharp cut-off; inactive = mostly below about 34%
* = called active by the depositor; x = not tested or not shown. This is a sample that favours compounds with a hit; in the whole collection about 3% have one here.

SMILES | SENP8 block-1 | PPC-1+TRAIL kill | SENP6 inh | TRAIL sens C8 | SENP8 block-2 | SENP7 block | SENP8 inh conf
O=C(CN1C(=O)c2ccccc2C1=O)OCC(=O)c1ccccc1 | -9.5 | x | -16.9 | -0.5 | 8.1 | -9.7 | x
Cc1cc(C)nc(NNS(=O)(=O)c2ccc(F)c(Cl)c2)n1 | -1.5 | x | -8.8 | -1.4 | 35.7* | 3.4 | 14.0
COc1ccc(-c2[nH]ncc2CN(CCO)Cc2cccs2)c(F)c1 | 5.9 | 0.3 | -1.5 | -18.7 | 12.7 | 0.8 | x
COc1ccc(CNC(=O)Cn2cc([N+](=O)[O-])cn2)cc1 | -5.5 | x | -31.6 | -0.5 | 43.5* | -6.3 | -10.6
Cc1cc(C)c(C)c(S(=O)(=O)NCc2ccc(C(=O)N3CCCCC3)cc2)c1C | 1.2 | 8.2 | -5.5 | 5.1 | 42.0* | -4.8 | 7.5
Cc1ccccc1NC(=O)COC(=O)c1ccc(S(=O)(=O)N2CCCC2)cc1 | -11.1 | x | -30.6 | 0.5 | 14.3 | -6.5 | x
Cc1ccccc1N=Nc1c(C)[nH]n(-c2ccccc2)c1=O | x | 25.1 | x | x | x | x | x
O=C(NNc1cccc(Cl)n1)Nc1ccc(Cl)cc1 | -6.4 | 16.8 | 11.3 | -9.7 | -2.0 | -10.4 | x
COc1ccc(C(=O)c2sc(Nc3ccccc3)c(C(=O)Nc3ccc(OC)c(OC)c3)c2N)cc1 | -3.3 | -1.9 | 2.1 | -10.9 | 50.0* | 1.5 | 10.8
CCOc1ccc(Nc2nc(N)c([N+](=O)[O-])c(N3CCN(C)CC3)n2)cc1 | -4.6 | x | -20.8 | -21.5 | 47.1* | -5.2 | 11.8
Cc1ccc(-c2csc(NC(=O)c3cc([N+](=O)[O-])ccc3N3CCOCC3)n2)cc1 | -7.7 | 20.7 | -10.0 | 10.3 | 20.1 | -9.0 | x
CCOc1ccc(C2/C(=C(/O)c3ccc(S(=O)(=O)N4CCCCC4)cc3)C(=O)C(=O)N2CCCOC)cc1OC (stereo not drawn) | 3.0 | x | -12.8 | -12.1 | 11.4 | -4.4 | x
C/C(=C\C(=O)c1ccc(C)o1)Nc1ccc2c(c1)OCO2 | -12.7 | 5.2 | -8.9 | 10.4 | 47.1* | -2.2 | 37.5
COc1ccc(N/C=C/c2nc(SC)nnc2C)cc1 | -6.3 | -2.1 | -10.5 | 6.0 | 35.6* | -1.9 | 36.4
O=C(CN1CCN(C(=O)N2CCOCC2)CC1)Nc1ccc(Br)cc1 | -6.7 | 14.2 | -12.5 | -3.0 | 40.9* | 4.1 | 12.0
CCC(C)[C@H](NC(=O)N1CC(=O)Nc2ccccc21)C(=O)N[C@H](Cc1ccccc1)C(=O)O (stereo partly drawn) | -9.3 | x | -0.4 | -4.4 | 41.1* | -2.7 | -3.8
Cn1c(=O)n(Cc2ccccc2)c(=O)c2c1nc1n2CCCN1C1CCCCC1 | 1.9 | x | -14.2 | 20.5 | 44.7* | -3.5 | 10.1
COc1cc(N(C(C)=O)c2ccc(O)cc2)c2ncccc2c1 | x | x | x | 5.3 | 19.8 | x | x
Cc1cc(Nc2ccccc2)c2c([N+](=O)[O-])cc(C)c(C)c2n1 | 4.2 | 19.2 | 7.1 | 4.4 | 45.2* | 5.8 | 2.1
O=C(/C=C/CCc1ccc2c(c1)OCO2)N1CCCCC1 | 2.8 | x | -8.2 | 3.3 | 57.1* | 7.6 | -0.1
c1ccc(Sc2ccccn2)cc1 | -3.9 | x | -15.6 | 9.6 | 40.1* | -9.3 | 15.5
COc1ccccc1N=Nc1nc(-c2ccccc2)c(-c2ccccc2)[nH]1 | x | -1.5 | x | -4.7 | 29.4 | x | x
CCc1ccc(N2C(=O)C(Cl)=C(N3CCOCC3)C2=O)cc1 | -6.7 | 5.9 | -6.3 | -6.0 | 41.1* | 9.0 | 13.4
Cc1cc(Cl)ccc1NNC(N)=S | -7.7 | 26.7 | -13.2 | -6.6 | 60.7* | 14.1 | -8.2
COc1ccc(OC)c(NC(=O)/C=C/c2ccccc2[N+](=O)[O-])c1 | -4.8 | 34.2 | 16.5 | -7.0 | 25.3 | -8.2 | x
COC(=O)CNC(=O)C(Cc1ccccc1)NS(=O)(=O)c1ccc2c(c1)c(=O)n(C)c(=O)n2C (stereo not drawn) | -1.6 | 13.8 | -12.9 | 2.3 | -4.9 | 6.0 | x
C[C@H](NC(=O)c1ccc(Cl)cc1)C(=O)NNC(=O)c1cccs1 | 3.9 | x | 17.0 | -3.6 | -2.7 | -2.0 | x
COc1ccc(CCNC(=O)CN2C(=O)NC(c3ccccc3)(c3ccccc3)C2=O)cc1 | -11.0 | x | -15.8 | 0.8 | 15.2 | -10.3 | x
